From PubChem BioAssay
Rows were chosen to be rich in hits. Some 21% of all compounds tested hit in one or more screens of this group.
SARS PLpro yeast: inhibitors of SARS-CoV papain-like protease in yeast | S. cerevisiae expressing SARS-CoV PLpro, growth rescue | Potency, µM (titrated, usually from 32.9 µM), actives largely listed as activators | 330,000 tested, 0.19% active | AID 485353; further: nearly all actives have a fitted effect of over 55% in size
Shiga inhibitor: Shiga toxin inhibition. 290,000 tested, 9.2% active. Vero cells, Shiga toxin protein synthesis inhibition reporter. inhibition, % at 38.7 µM; in the data active means inhibition mostly above about 28%, no sharp cut-off; inactive means mostly below about 43%
Pf growth 48h: inhibits P. falciparum growth in the first generation, 48 h; Potency, µM (series often up to 28.7 µM), actives largely listed as inhibitors; 310,000 tested, 5.9% active; AID 504832; P. falciparum luciferase growth in erythrocytes, 48 h; active means well fitted inhibition curve with a large enough effect; inconclusive means small, poorly fitted or top-dose-only effect, or another doubt; inactive means no such curve, though single readings can be large or run the other way
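Read-out is firefly luciferase luminescence from an integrated reporter in P. falciparum, so falling signal marks reduced parasite growth. Infected erythrocytes were at 2% hematocrit and 0.1% parasitemia (final) in Albumax-supplemented RPMI 1640.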
Pf growth 96h: inhibits malaria parasite growth, 96 h | AID 504834 | Potency, µM (series often up to 28.7 µM), actives largely listed as inhibitors | 320,000 tested, 6.9% active | P. falciparum luciferase reporter growth, 96 h; active means well fitted inhibition curve with a large enough effect; inconclusive means small, poorly fitted or top-dose-only effect, or another doubt; inactive means no such curve, though single readings can be large or run the other way
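96 h incubation, 37 C, 5% CO2, of luciferase-reporter P. falciparum-infected RBCs (2% hematocrit, 0.05% parasitemia final) with test compounds; endpoint luminescence.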
CHX counter: counter-screen for Shiga toxin inhibitors: cycloheximide protein synthesis inhibition. max response, %. cell reporter, cycloheximide protein synthesis inhibition counterscreen. AID 2314. 300,000 tested, 12% active; in the data active means max response mostly above about 13%, no sharp cut-off; inactive means mostly below about 14%; further: read at 38.3 µM for the half of the compounds with a filed dose
NS1 function inh: influenza NS1 inhibition; Potency, µM (highest dose often 46.1 µM); 270,000 tested, 0.4% active; AID 2326; further: actives are rising curves; nearly all actives have a fitted effect of over 50% in size
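Growth recovery, yeast-based: influenza A NS1 expressed in S. cerevisiae causes slow growth, and suppressors are detected by OD600. The parent strain without NS1 is used as positive control.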
A number is an active result. Unless noted, the call rests on the fitted dose curve.

N=c1sccn1CC(=O)Nc1ccc([N+](=O)[O-])cc1Cl was read as SARS PLpro yeast inactive, Shiga inhibitor inactive, Pf growth 48h inactive, Pf growth 96h inactive, CHX counter inactive and NS1 function inh inactive.
For O=C(OCc1nc2ccccc2s1)c1ccc(Br)o1 the results were SARS PLpro yeast inactive, Shiga inhibitor 80.2, Pf growth 48h inactive, Pf growth 96h inactive and CHX counter 28.2.
O=C1c2ccccc2C(=O)C1(O)O was read as SARS PLpro yeast inactive, Pf growth 48h inactive and Pf growth 96h inactive.
`C=CCN1C(=O)/C(=C\C(C)=C\c2ccccc2)SC1=S` gave SARS PLpro yeast inactive, Pf growth 48h inactive, Pf growth 96h inactive, CHX counter inactive and NS1 function inh inactive.
For O=[As](O)(O)c1ccc2nc3cc([As](=O)(O)O)ccc3nc2c1 the results were NS1 function inh inactive.
Screening CCOc1ccc(-c2nc(N)ncc2-c2ccc(Cl)cc2)c(O)c1 returned SARS PLpro yeast inactive, Shiga inhibitor inactive, Pf growth 48h 10µM, Pf growth 96h inconclusive, CHX counter inactive and NS1 function inh inactive.
CCOC(=O)CC(=O)Nc1ccc(C)cc1 was read as SARS PLpro yeast inactive, Shiga inhibitor inactive, Pf growth 48h inactive, Pf growth 96h inactive, CHX counter inactive and NS1 function inh inactive.
For COC(=O)C1CCN(C(=O)COC(=O)CSc2ccc(C(N)=O)cc2[N+](=O)[O-])CC1 the results were SARS PLpro yeast inactive, Pf growth 48h inactive and Pf growth 96h inactive.
For COc1cccc(N2CCN(C(=O)C3CCCN(c4ncnc5c4nc4n5CCCCC4)C3)CC2)c1 (configuration not stated) the results were SARS PLpro yeast inactive, Shiga inhibitor inactive, Pf growth 48h inconclusive, Pf growth 96h 10.4µM, CHX counter inactive and NS1 function inh inactive.
For CCC(=O)N1CCN(c2ccc(NC(=O)c3cc4ccccc4o3)cc2Cl)CC1 the results were SARS PLpro yeast inactive, Shiga inhibitor inactive, Pf growth 48h inconclusive, Pf growth 96h inactive, CHX counter 16.9 and NS1 function inh inactive.
For CCN1C(=O)[C@H]2[C@H]3CN=C(SCc4ccc(C)cc4)N3[C@@](CC)(C(=O)OC)[C@H]2C1=O the results were SARS PLpro yeast inactive.
NC(=S)NNc1c(F)c(F)c(F)c(F)c1F was read as SARS PLpro yeast inactive, Shiga inhibitor inactive, Pf growth 48h inconclusive, Pf growth 96h inactive and CHX counter inactive.
`CC1=C(C(=O)N2CCCC(N3CCN(c4cccc(C(F)(F)F)c4)CC3)C2)OCCO1` (configuration not stated) gave SARS PLpro yeast inactive, Shiga inhibitor inactive, Pf growth 48h inactive, Pf growth 96h 13.1µM, CHX counter inactive and NS1 function inh inactive.
For c1ccc(-c2ccc(CNC3CC3)cc2)cc1 the results were SARS PLpro yeast inactive, Shiga inhibitor inactive, Pf growth 48h inactive, Pf growth 96h inactive, CHX counter 23 and NS1 function inh inactive.
`Cc1nc2c(C(=O)NCc3ccccc3Cl)c[nH]n2c(=O)c1Cl` gave SARS PLpro yeast inactive, Shiga inhibitor inactive, Pf growth 48h inactive, Pf growth 96h inactive, CHX counter inactive and NS1 function inh inactive.
COc1ccccc1Nc1nc(NCCC(C)C)nc(N)c1[N+](=O)[O-] was read as SARS PLpro yeast inactive, Shiga inhibitor inactive, Pf growth 48h 3.7µM, Pf growth 96h inconclusive, CHX counter inactive and NS1 function inh inactive.
Screening Cc1ccc(NC(=O)CSc2nnc(COc3ccc(C#N)cc3)n2-c2ccccc2)cc1C returned SARS PLpro yeast inactive, Shiga inhibitor inactive, Pf growth 48h inconclusive, Pf growth 96h 10µM, CHX counter inactive and NS1 function inh inactive.
For COc1ccc(Cl)cc1NC(=O)CN(C)C(=O)c1cc2c(F)cccc2s1 the results were SARS PLpro yeast inactive, Pf growth 48h 7.4µM and Pf growth 96h inconclusive.
`Cc1ccc(NC(=O)C2CCN(S(=O)(=O)c3ccc4c(c3)CC(C)N4C(=O)C3CCC3)CC2)nc1` (configuration not stated) gave SARS PLpro yeast inactive, Shiga inhibitor inactive, Pf growth 48h inconclusive, Pf growth 96h inconclusive, CHX counter inactive and NS1 function inh inactive.
Screening CCc1ccc(C(=O)NNC(=O)c2c(CC)noc2C)cc1 returned SARS PLpro yeast inconclusive, Pf growth 48h inactive and Pf growth 96h inactive.
For O=C(CCN1C(=O)C2CC=CCC2C1=O)Nc1nc(-c2ccc(F)c(F)c2)cs1 (configuration not stated) the results were SARS PLpro yeast inactive, Pf growth 48h inconclusive and Pf growth 96h inconclusive.
COc1cc(C)ccc1OCc1cc(C(=O)N2CCN(C)C[C@@H]2c2ccccc2)no1 was read as SARS PLpro yeast inactive, Shiga inhibitor 67, Pf growth 48h inconclusive, Pf growth 96h inactive, CHX counter 42 and NS1 function inh inactive.
For Cn1c(CN2CCCCC2)nc2cc(NC(=O)c3cccc(Br)c3)ccc21 the results were SARS PLpro yeast inactive, Shiga inhibitor inactive, Pf growth 96h 4.65µM, CHX counter inactive and NS1 function inh inactive.
Screening O=C(N/N=C/C=C\c1ccco1)c1cccnc1 returned SARS PLpro yeast inactive, Shiga inhibitor inactive, Pf growth 48h inactive, Pf growth 96h inactive, CHX counter inactive and NS1 function inh inactive.
Cc1cccc(OCC(=O)Nc2cccc(O)c2)c1 was read as SARS PLpro yeast inactive, Shiga inhibitor active, Pf growth 48h inactive, Pf growth 96h inconclusive, CHX counter 30 and NS1 function inh inactive.
`O=C1NC(=O)N(Cc2ccco2)C(=O)/C1=C/c1cccn1CCOc1ccccc1Cl` gave SARS PLpro yeast inactive, Shiga inhibitor 70, Pf growth 48h inactive, Pf growth 96h inactive, CHX counter 23 and NS1 function inh inconclusive.
For N/C(=N\NC(=O)c1ccccc1)c1cc2ccccc2oc1=O the results were SARS PLpro yeast inactive, Shiga inhibitor inactive, Pf growth 48h inactive, Pf growth 96h inactive and CHX counter inactive.
